From PubChem BioAssay AID740 (SRMLSC, 2007) come the findings set out here.

SMILES strings stand for the structures. The campaign covered roughly 96,000 compounds. About 65 (0.07%) were called active. The list comes from a sample in which actives are over-represented; it also holds similar structures and randomly drawn compounds. A number with no mark means an inactive call. Cut-off read from the data, not from the text of the source: active = inhibition above about 25%; inactive = the rest.

The test is described as follows: unspecified inhibition readout at 50 µM (AID 740). As to conditions: unspecified screen; active compounds read high.
For `NC(=O)CSc1nnc2sc3ccccc3n12`, the inhibition was 20.1%. The same measure for `C(=C\c1ccccc1)/CSc1nnc(-c2cccnc2)o1`: 0.18%; for `Cc1c(NC(=O)c2cccc(F)c2)c(=O)n(-c2ccccc2)n1C`: “inactive”. The same measure for `O=C1CC(C(=O)Nc2ccccc2)C2(CCCC2)O1` (stereo not drawn): “inactive”; for `COc1ccc(OC)c(-n2c(SCC(N)=O)nnc2-c2c[nH]c3ccccc23)c1`: 1.03%; for `Cc1ccc(NC(=S)C2=C(O)c3sccc3N(C)S2(=O)=O)cc1`: 52.4% (active). The same measure for `CCC(=O)N1CCN(c2ccccc2NC(=O)COc2ccccc2Cl)CC1`: “inactive”; for `CC1CC(C)CN(C(=O)COc2ccc(-c3nnco3)cc2)C1` (stereo not drawn): “inactive”.

`Cc1ccc2c(C)c(C(=O)Nc3cccnc3)oc2c1`: the inhibition was 90.2% (active). The same measure for `COc1ccc(S(=O)(=O)Nc2ccc(F)cc2)cc1N(C)S(=O)(=O)c1ccc(Cl)cc1`: “inactive”; for `Cc1cc(Oc2ccc(C#N)cc2)nc(N2CCOCC2)n1`: “inactive”; for `O=C(NC1CCCC1)C1(c2ccccc2)CCN(S(=O)(=O)c2ccccc2)CC1`: 1.06%. The same measure for `c1ccc(NC2=Nc3ccccc3CS2)cc1`: 0.05%; for `CCC1(c2cccc(Cl)c2)NC(=O)N(Cc2cc(C(=O)OC)c(C)o2)C1=O` (stereo not drawn): “inactive”.

For `Cc1ccc(-c2nnc3ccc(SCC(=O)NCc4ccco4)nn23)cc1`, the inhibition is 2.76%. For `CCOC(=O)c1c(NC(=O)CN2CCOCC2)sc2c1CC(C)(C)OC2`, the inhibition is 1.02%. The value for `Nc1nc(-c2ccco2)nn1C(=O)c1ccc(Cl)cc1` was 0.07%. In the case of `COc1ccc(OC)c(-n2c(SCC(=O)Nc3cc(C)on3)nnc2-c2c[nH]c3ccccc23)c1`, the inhibition is 25.7% (active). The same measure for `Cc1cc(=O)n2c(-c3ccccc3C)n[nH]c2n1`: 0.44%. The value for `CN1c2ccsc2C(O)=C(C(=O)Nc2ccccc2)S1(=O)=O` was 26.4% (active); that for `COc1ccccc1NC(=O)C1CC(=O)OC1c1ccccc1` (stereo not drawn) was “inactive”. The value for `Cn1ccnc1SC(=O)N1c2ccccc2Sc2ccccc21` was “inactive”. On to `C=CCn1c(-c2cccn(Cc3cccc(Cl)c3)c2=O)n[nH]c1=S`, for which the inhibition was 0.13%.

`COc1c(N2CCN(C(=S)Nc3ccc(F)cc3)C(C)C2)c(F)cc2c(=O)c(C(=O)O)cn(C3CC3)c12` (stereo not drawn): the inhibition is 0.59%. Consider `O=C1Cc2ccccc2C(c2ccc(Br)cc2)N1` (stereo not drawn), for which the inhibition result was “inactive”. For the compound `Cc1cc(C)cc(C(=O)N(c2ccccn2)C(C)c2ccco2)c1` (stereo not drawn), the inhibition was 0.71%. The value for `O=S(=O)(/C=C/c1ccccc1)n1cnc2ccccc21` was 0.11%; that for `CN1CCN(c2nc(-c3ccc(Br)cc3)nnc2-c2ccccc2)CC1` was “inactive”. The same measure for `CC(C)(C)c1ccc(OCCN2CCCC2)cc1`: “inactive”. The value for `Cc1cc(NC(=O)CSc2nnc(CNc3ccc(F)cc3)n2C2CCCCC2)no1` was 26.7% (active). With `Cc1ccc(C2NC(=O)NC3=C2CCc2ccccc23)cc1` (stereo not drawn), the inhibition is 85.8% (active).

As to `CC(C)CC(c1nnnn1C(C)(C)C)N1CCN(C2CCCC2)CC1` (stereo not drawn), the inhibition was 0.26%. Consider `CC(=O)Cc1nsc(NC(=O)c2ccc(-c3ccccc3Cl)o2)n1`, for which the inhibition result was “inactive”. The value for `CCNc1nc(NCC)nc(SCCOC(=O)COc2ccc(Cl)cc2Cl)n1` was “inactive”; that for `Cc1c(NS(=O)(=O)c2ccc3c(c2)OCCO3)cccc1-c1nc2cccnc2s1` was “inactive”.

On to `CN1c2ccccc2C(O)=C(C(=S)Nc2ccccc2)S1(=O)=O`, for which the inhibition entry is “inactive”. As for `CC(=O)N1CCN(S(=O)(=O)c2cccc(C(=O)Nc3nc4c(s3)CCCC4)c2)CC1`, the inhibition is 0.78%. Consider `O=C(Nc1c(-c2ccccc2)nc2sccn12)c1ccccc1`, for which the inhibition is 48.5% (active). The value for `O=C(NCCN1CCOCC1)N1c2ccccc2Sc2ccccc21` was 0.23%; that for `O=C(O)c1cccc(COCC(F)(F)C(F)F)c1` was “inactive”. For the compound `CC(c1ccco1)N(C(=O)COc1ccc(Cl)cc1)c1ccccn1` (stereo not drawn), the inhibition was 32.6% (active). For `Cc1nc2scc(-c3ccccc3)c2c(=O)n1/N=C/c1ccco1`, the inhibition entry was “inactive”. The same measure for `CC(NC(=O)C1CCCN1S(=O)(=O)c1cccc2cccnc12)c1ccccc1` (stereo not drawn): 3.39%; for `O=C1NCCCc2c1oc1cc(Br)c(O)c(Br)c21`: 4.63%. The value for `O=C1NC2=C(CCc3ccccc32)C(c2ccc(Br)cc2)N1` (stereo not drawn) was 70.4% (active). With `CCOC(=O)c1cnn(-c2ccccc2)c1-n1cccc1C(=O)C(=O)Nc1ccccc1`, the inhibition result is “inactive”.

Turning to `COC(=O)Cn1cc(C(=O)OC)c2ccccc21`, the inhibition entry was “inactive”. Consider `CC(=O)Nc1ccc(Nc2ncnc3c2cnn3-c2ccccc2)cc1`, for which the inhibition was 38.2% (active).

For the compound `Cc1ccc(C2NC(=O)Cc3ccccc32)cc1` (stereo not drawn), the inhibition is 0.52%. The same measure for `O=C(NCCc1cccs1)C1CC(c2ccc([N+](=O)[O-])cc2)=NO1` (stereo not drawn): 1.33%; for `COc1ccc2nnc(-c3ccccc3)n2n1`: 1.04%. For the compound `C=CCSc1nnc(-c2cccnc2)o1`, the inhibition was 33.1% (active).

Turning to `COc1cc(C2C(C#N)=C(C)NC3=C2C(=O)c2ccccc23)cc(OC)c1OC` (stereo not drawn), the inhibition was 3.83%.

In the case of `NC(=O)c1c(NC(=O)CSc2nnc(-c3ccco3)n2-c2ccccc2)sc2c1CCC2`, the inhibition entry is “inactive”. The value for `O=c1[nH]c2cccnc2n1Cc1ccccc1` was 88.8% (active). As to `Cc1cc(C)n(S(=O)(=O)/C=C/c2ccccc2)n1`, the inhibition is 40.1% (active).

`O=c1[nH]c2cccnc2n1Cc1ccco1`: the inhibition was 1.89%. The value for `COc1ccccc1-c1nnc(Sc2nc([N+](=O)[O-])nn2C)o1` was “inactive”. Take `c1ccc(OCc2nnc3sc(C4COc5ccccc5O4)nn23)cc1` (stereo not drawn): the inhibition entry is “inactive”. As to `CCc1nnc(NC(=O)CSc2nnc(CNc3ccc(F)cc3)n2C2CCCCC2)s1`, the inhibition result was “inactive”. The same measure for `Cc1ccccc1C(=O)Nc1ccc2nc3n(c(=O)c2c1)CCC3`: 0.71%; for `COCCn1c(-c2cccs2)nc2c(c(=O)c3ccccc3n2C)c1=O`: 12.7%; for `COc1ccc(C2NC(=O)NC3=C2CCc2ccccc23)cc1` (stereo not drawn): 66.1% (active). The same measure for `CC(C)CCNC(=O)C(c1cccs1)N(CC1CCCO1)C(=O)Cn1nnc2ccccc21` (stereo not drawn): “inactive”. The value for `COc1ccc(NC(=O)CCN2CCCCCC2)c(OC)c1` was 0.25%; that for `O=C(CN1CCN(C2CCCCC2)CC1)NCCC1=CCCCC1` was “inactive”. Turning to `C=CCNC(=S)Nc1cccc2ccccc12`, the inhibition was 0.02%. The same measure for `Cc1ccc(NC(=O)c2noc3c2CCc2ccccc2-3)cc1`: “inactive”.

For `CCS(=O)(=O)c1ccc2oc(SCC(=O)NCCC3=CCCCC3)nc2c1`, the inhibition was 10.4%.

Turning to `CCOC(=O)/C=C1\SCC(=O)N1CC(=O)NC12CC3CC(CC(C3)C1)C2`, the inhibition was 39.9% (active). The same measure for `CCn1c(SCc2nc(-c3ccccc3)no2)nnc1-c1cccs1`: 0.11%; for `CC(c1ccco1)N(C(=O)COc1ccccc1[N+](=O)[O-])c1ccccn1` (stereo not drawn): 0.73%. The value for `Cc1cc(C)c(C(=O)/C=C/c2ccc(C(C)C)cc2)c(=O)[nH]1` was 1.62%. With `CCSc1nnc([C@H](Cc2ccccc2)NC(=O)OC(C)(C)C)o1`, the inhibition is 26.7% (active). For the compound `CCCCn1c(=O)c(C(=O)Nc2cnccn2)c(O)c2ccccc21`, the inhibition is 1.68%. The same measure for `CC(=O)Nc1ccc2c(c1)nc(CCN1CCOCC1)n2C`: “inactive”. The same measure for `O=C(Nc1ccccc1-c1ccccc1)c1ccc(NC(=O)c2ccco2)cc1`: 61.8% (active). On to `O=C(NCc1cccs1)c1ccc(N2CCCCC2)nc1`, for which the inhibition is 26% (active).

In the case of `COc1ccc(-c2nc3nc(C)c(Cc4ccccc4)c(=O)n3[nH]2)cc1`, the inhibition was 10.2%.

Regarding `CC(c1ccco1)N(C(=O)Nc1ccc(Cl)cc1)c1ccccn1` (stereo not drawn), the inhibition entry is “inactive”. The value for `CC1CCN(c2ccc(C(=O)NCc3cccs3)cn2)CC1` was “inactive”; that for `CCOC(=O)CN(C(=O)Cn1nnc2ccccc21)C(C(=O)NCCOC)c1ccccc1` (stereo not drawn) was “inactive”. For `O=C(c1ccco1)N1N=C(c2cccs2)CC1c1ccc(F)cc1` (stereo not drawn), the inhibition was 6.17%. As for `CCC(CC)c1nnc(NC(=O)CN2C(=O)C3C4C=CC(C4)C3C2=O)s1` (stereo not drawn), the inhibition entry is “inactive”. The value for `Cc1ccc(/C=C2/SC(=S)N(CC(=O)Nc3ncc(Cc4ccc(C)cc4)s3)C2=O)cc1` was 0.58%. On to `CCC1CCCCN1C(=O)Nc1cccc(NC(=O)N2CCCCC2CC)c1` (stereo not drawn), for which the inhibition was 31.9% (active). As for `COc1cc(OC)c(C2=NOC(C(=O)Nc3cc(C)nn3-c3ccccc3)C2)cc1Cl` (stereo not drawn), the inhibition is 0.65%. Take `CC(C)(C)OC(=O)NCCc1nnc(SCC(=O)c2ccc(Cl)cc2)o1`: the inhibition result is “inactive”. As for `Cc1cc(C)n(-c2nc(SCCN(C)C)c3c4c(sc3n2)CCCC4)n1`, the inhibition result is “inactive”. Take `O=C(Nc1ccccc1-c1ccccc1)c1ccco1`: the inhibition was 0.36%. The value for `CN1c2ccsc2C(O)=C(C(=S)Nc2ccccc2)S1(=O)=O` was 64.3% (active).

Consider `CC(NC(=O)c1ccc(S(=O)(=O)N(C)C)cc1)c1ccccc1` (stereo not drawn), for which the inhibition was 26.5% (active). The value for `COCc1cc(=O)n2c(-c3ccccc3OC)n[nH]c2n1` was “inactive”; that for `O=C(C1CCN(C2CC(=O)N(c3cccc(Cl)c3)C2=O)CC1)N1CCCC1` (stereo not drawn) was 0.33%; that for `CN1c2ccccc2C(O)=C(C(=O)Nc2ccccc2)S1(=O)=O` was “inactive”.

Regarding `Cc1nnc(SCC(=O)N2c3ccccc3Sc3ccccc32)n1N`, the inhibition was 0.91%. The same measure for `CCC(NS(=O)(=O)c1ccc(OC)cc1)C(=O)NCCC1=CCCCC1` (stereo not drawn): 0.42%; for `COc1ccc(C(=O)CSc2nc(C)cc(=O)[nH]2)cc1`: “inactive”.

Usually inhibition stands for the share of the control response that was lost under treatment.
